Assay outcomes deposited in PubChem BioAssay by several laboratories.
SENP8 block-1 = human SENP8 protease inhibitors, primary screen, biochemical, fluorescence, Nedd8 protein substrate, uHTS; AID 602440, 2012; Sentrin-specific protease 8 (Homo sapiens), Q96LD8; inhibition, % at 20 µM; 360,000 compounds, 0.64% hits; recombinant SENP8; in the data active means inhibition mostly above about 40%, no sharp cut-off; inactive means mostly below about 27%
SENP8 block-2 = SENP8 protease inhibitors, primary screen, biochemical, luminescence; 330,000 compounds, 1.2% hits; purified SENP8, Z-RLRGG-aminoluciferin cleavage; Sentrin-specific protease 8 (Homo sapiens), Q96LD8; inhibition, % at 10 µM; in the data active means inhibition above about 50%
SENP7 inh = SENP7 protease inhibitors, primary screen, biochemical, luminescence, uHTS | inhibition, % at 5 µM | 330,000 compounds, 1.5% hits | Sentrin-specific protease 7 (Homo sapiens), Q9BQF6 | recombinant SENP7, Z-RLRGG-aminoluciferin luminescence, 40 min | AID 434973, 2010;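 active means inhibition above about 50% at the single test dose, limit read from the data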;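 further: plate controls were DMSO with enzyme for no effect and no enzyme buffer wells for full effect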
HSP90 inh = HSP90 inhibitors, primary screen, cell lysate, luminescence; Heat shock protein HSP 90 (rabbit reticulocyte lysate; luciferase refolding); Rabbit reticulocyte lysate, luciferase refolding luminescence, 3 h; inhibition, % at 5.6 µM; 290,000 compounds, 0.91% hits; AID 1789, 2009;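 active means inhibition above the screen-wide mean plus 3 SD, computed separately per campaign, cut at about 16% in these data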;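 further: 0% = DMSO wells and 100% = 60 µM geldanamycin wells; inhibitors lower the luminescence because luciferase stays unfolded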
SENP6 block = SENP6 protease inhibitors, primary screen, biochemical, luminescence, uHTS. Sentrin-specific protease 6 (Homo sapiens), Q9GZR1. Recombinant SENP6 catalytic domain, aminoluciferin luminescence. inhibition, % at 10 µM. 330,000 compounds, 1.8% hits;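 active means inhibition above about 50% at the single tested dose, limit read from the data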;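 further: plate controls were DMSO wells with enzyme for no effect and DMSO wells lacking enzyme for full effect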
HSP90 inh confirm = HSP90 inhibitors, confirmation, cell lysate, luminescence. shares compounds with HSP90 inh. rabbit reticulocyte lysate, luciferase refolding luminescence, 3 h. inhibition, % at 5.9 µM. 2,300 compounds, 64% hits. AID 1846, 2009; in the data active means inhibition above about 18%;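 further: 0% = vehicle wells and 100% = reference inhibitor wells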
FLuc counter = firefly luciferase inhibitors, HSP90 counter-screen, confirmation, artefact control for HSP90 inhibitor project, biochemical, luminescence, triplicate; shares compounds with HSP90 inh; purified native firefly luciferase; inhibition, % at 5.9 µM; 2,300 compounds, 48% hits;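 active means inhibition above the mean inhibition of all tested sample wells plus 3 SD, cut at about 10% in these data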;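 further: 0% = DMSO with luciferase and 100% = wells lacking luciferase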
Target sequence (P08659 whole entry, looked up): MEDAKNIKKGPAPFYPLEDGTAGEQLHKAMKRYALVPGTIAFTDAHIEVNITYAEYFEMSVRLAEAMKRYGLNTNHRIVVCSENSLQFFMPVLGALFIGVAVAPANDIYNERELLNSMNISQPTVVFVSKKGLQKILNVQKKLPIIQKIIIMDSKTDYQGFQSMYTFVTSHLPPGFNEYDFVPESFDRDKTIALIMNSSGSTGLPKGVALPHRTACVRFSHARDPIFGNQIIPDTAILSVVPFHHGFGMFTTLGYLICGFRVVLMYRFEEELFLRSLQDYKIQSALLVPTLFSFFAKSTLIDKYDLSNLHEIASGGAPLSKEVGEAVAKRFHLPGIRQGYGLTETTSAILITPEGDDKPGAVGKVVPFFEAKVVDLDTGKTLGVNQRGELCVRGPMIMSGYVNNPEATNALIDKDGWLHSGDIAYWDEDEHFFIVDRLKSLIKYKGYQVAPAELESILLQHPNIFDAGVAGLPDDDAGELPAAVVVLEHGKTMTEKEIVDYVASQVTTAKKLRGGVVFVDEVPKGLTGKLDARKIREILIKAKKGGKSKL
SENP8 confirm = SENP8 protease inhibitors, retest, confirmation, biochemical, luminescence, single concentration; shares compounds with SENP7 inh; inhibition, % at 12.5 µM; 6,200 compounds, 40% hits; Recombinant SENP8, Z-RLRGG-aminoluciferin luminescence, 60 min;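 active means mean inhibition across replicates above about 50%, limit read from the data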
SENP6 conf = SENP6 protease inhibitors, confirmation, biochemical, luminescence, single concentration; AID 488915, 2010; 6,200 compounds, 58% hits; shares compounds with SENP7 inh; inhibition, % at 12.5 µM; recombinant SENP6, Z-RLRGG-aminoluciferin luminescence
SENP7 confirm = SENP7 protease inhibitors, retest, confirmation, biochemical, luminescence, single concentration. 6,200 compounds, 69% hits. shares compounds with SENP7 inh. inhibition, % at 12.5 µM. AID 488917, 2010. recombinant SENP7, Z-RLRGG-aminoluciferin luminescence, 40 min
Casp3 select = caspase-3 protease inhibitors, confirmation, selectivity assay for SENP inhibitor project, biochemical, single concentration; inhibition, % at 12.5 µM; purified caspase-3, Z-DEVD-aminoluciferin luminescence, 60 min; shares compounds with SENP7 inh; 6,200 compounds, 60% hits; AID 488918, 2010;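 active means mean inhibition above about 50%, limit read from the data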;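 further: plate controls were enzyme with DMSO for no effect and wells without caspase-3 for full effect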
Luc interf = luminescence interference (SENP counter-screen); 6,200 compounds, 39% hits; Pre-incubated SENP8/Z-RLRGG-aminoluciferin, luciferase luminescence interference; inhibition, % at 12.5 µM; shares compounds with SENP7 inh;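 active means mean inhibition above about 50% when retested at one dose, limit read from the data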;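 further: plate controls were DMSO wells with completed reaction for no effect and substrate without enzyme for full effect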
* marks the source's active call; other numbers are inactive results; / = no result given. Compounds with a hit are over-represented: about 2.7% of the library has one in this group of screens.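 How the source made its calls, unless noted: active means mean inhibition above about 50% in the one-dose retest (limit read from the data); inactive means the rest.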

SMILES	SENP8 block-1	SENP8 block-2	SENP7 inh	HSP90 inh	SENP6 block	HSP90 inh confirm	FLuc counter	SENP8 confirm	SENP6 conf	SENP7 confirm	Casp3 select	Luc interf
COc1ccc(-c2cc(C(=O)O)c(C)o2)cc1OC	6	73*	82*	76*	87*	90*	65*	85*	84*	97*	90*	85*
CCc1ccc(C(=O)/C=C/c2cnn(C)c2C)s1	-131	-16	13	35*	54*	26*	52*	6	-14	15	-6	19
CCCN1CCN(CCCNC(=O)c2ccc3nc(N4CCCCC4)sc3c2)CC1	7	9	5	3	-2	/	/	/	/	/	/	/
CC(=O)Nc1cccc(OCCOc2cccc([N+](=O)[O-])c2)c1	-2	/	/	/	/	/	/	/	/	/	/	/
Cc1cc2ncc(-c3ncc(C(F)(F)F)cc3Cl)cn2n1	-15	26	59*	18*	-19	67*	55*	26	40	77*	79*	28
O=C(Nc1nc2ccccc2[nH]1)c1ccc(Cl)cc1	-38	87*	90*	46*	93*	65*	58*	42	92*	100*	93*	24
Cc1nnc(SCC(=O)Nc2cccc(S(=O)(=O)NC3=NCCCCC3)c2)n1Cc1ccccc1	1	-8	-6	6	0	/	/	/	/	/	/	/
Cc1ccc(S(=O)(=O)N[C@@H](Cc2ccccc2)C(=O)N2CCC(C(=O)N[C@@H](CC(C)C)C(=O)O)CC2)cc1	5	-2	0	-4	-4	/	/	/	/	/	/	/
O=C(NCCc1ccccc1)c1cc(-c2ccncc2)nc2ccc(S(=O)(=O)N3CCOCC3)cc12	1	4	5	3	4	/	/	/	/	/	/	/
Cc1ccc(S(=O)(=O)/N=C2\C=C(Nc3cccc(C(=O)O)c3)C(=O)c3ccccc32)c(C)c1	81*	94*	55*	92*	95*	90*	-17	60*	97*	48	19	0
COc1ccc2nc(NC(=O)Cc3cccs3)sc2c1	17	5	11	1	2	/	/	/	/	/	/	/
COc1ccc(NC(=O)CN2CCC(C)CC2)cc1	19	3	-1	2	6	/	/	/	/	/	/	/
COc1cc(NCc2ccccc2O)c2ncccc2c1	-23	-9	-6	3	1	/	/	/	/	/	/	/
CCOc1ccc(-c2ccc(SCC)nn2)cc1	0	80*	90*	18*	65*	56*	39*	59*	68*	85*	74*	25
C/C(=N\NC(=O)c1n[nH]c2c1CCC2)c1cccs1	27	82*	87*	33*	87*	84*	72*	13	5	-8	10	1
